Test results as given in PubChem BioAssay (NCI).
The panel holds about 79,000 compounds, 15% with a hit somewhere; the sample as a whole holds those more often. Activity calls are given as the source filed them. Cut-off read from the data, not from the text of the source: active = growth inhibition above about 70%; inactive = the rest.

How the values were obtained:
[1] = NCI Yeast Anticancer Drug Screen. Data for the rad50 strain (AID 155);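 note: 0% = growth of vehicle-only cultures of the same strain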; conditions: S. cerevisiae rad50 strain growth inhibition, stronger effect = higher value
In short: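 DNA repair mutant yeast, compound exposure, growth read-out; inhibition is taken relative to vehicle.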

[2] = NCI Yeast Anticancer Drug Screen. Data for the mec2-1 strain (AID 157); conditions: S. cerevisiae mec2-1 strain, stronger effect = higher value
In short: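 Strain: mec2-1 (DNA repair/cell cycle alteration). Compound exposure, then growth measured; inhibition expressed relative to vehicle.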

[3] = NCI Yeast Anticancer Drug Screen. Data for the sgs1 mgt1 strain (AID 161);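 note: 0% = growth of cultures given vehicle only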; conditions: S. cerevisiae sgs1 mgt1 strain, stronger effect = higher value
In short: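 Genetically altered yeast, compound exposure, growth inhibition relative to vehicle.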

[4] = NCI Yeast Anticancer Drug Screen. Data for the cln2 rad14 strain (AID 165);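 note: 0% = growth equal to vehicle treated cultures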; conditions: S. cerevisiae cln2 rad14 strain, stronger effect = higher value
In short: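 Compounds are applied to the cln2 rad14 yeast strain, and growth is then compared with that of vehicle-treated cultures to give inhibition.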

[5] = NCI Yeast Anticancer Drug Screen. Data for the bub3 strain (AID 167); conditions: S. cerevisiae bub3 mutant strain, stronger effect = higher value
In short: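 In this screen, a yeast mutant lacking normal mitotic checkpoint function is challenged with compound. Relative growth versus vehicle gives the inhibition value.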

[6] = NCI Yeast Anticancer Drug Screen. Data for the mlh1 rad18 strain (AID 175); conditions: S. cerevisiae mlh1 rad18 strain growth inhibition, stronger effect = higher value
In short: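 Read-out is yeast growth inhibition, calculated against vehicle-only controls. The compound was applied to a strain engineered with DNA damage repair alterations.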

[7] = at 5.0 µM (retest, dose inferred, filed as 0.5)
[8] = at 50.0 µM (retest, dose inferred, filed as 5.0)

Measured: growth inhibition

Cc1csc(N)[n+]1CCC(=O)[O-]
inactive: [1]; [7] -1% | [1]; [8] -3% | [1]; at 50.0 µM -3.95% | [2]; [7] -1% | [2]; [8] -2% | [2]; at 50.0 µM -23.1% | [3]; [7] -1% | [3]; [8] -2% | [3]; at 50.0 µM -2.8% | [4]; [7] -3% | [4]; [8] 3% | [4]; at 50.0 µM 31.5% | [5]; [7] -1% | [5]; [8] 1% | [5]; at 50.0 µM -14.6% | [6]; [7] 0% | [6]; [8] -3% | [6]; at 50.0 µM -24.5%

CN1C(=O)c2cccc3c([N+](=O)[O-])ccc(c23)C1=O
active: [1]; at 50.0 µM 79.3% | [3]; at 50.0 µM 73.2% | [4]; [8] 84% | [5]; [8] 80% | [6]; [8] 75%
inactive: [1]; [7] -2% | [1]; [8] 55% | [2]; [7] -30% | [2]; [8] 65% | [2]; at 50.0 µM 17% | [3]; [7] 3% | [3]; [8] 68% | [4]; [7] 10% | [4]; at 50.0 µM 56.1% | [5]; [7] -9% | [5]; at 50.0 µM 10.2% | [6]; [7] 15% | [6]; at 50.0 µM 27.6%

Oc1ccc(Cl)cc1-c1ccccc1
active: [1]; [8] 86% | [1]; at 50.0 µM 94.1% | [2]; [8] 83% | [2]; at 50.0 µM 97% | [3]; [8] 76% | [3]; at 50.0 µM 90.2% | [4]; at 50.0 µM 74.2% | [5]; at 50.0 µM 94.7% | [6]; [8] 91% | [6]; at 50.0 µM 91.7%
inactive: [1]; [7] -1% | [2]; [7] -15% | [3]; [7] -13% | [4]; [7] -48% | [4]; [8] 68% | [5]; [7] 1% | [5]; [8] 68% | [6]; [7] 11%

NNc1ccc(Br)cc1
inactive: [4]; [7] 47% | [6]; [7] 33%
active: [1]; [7] 83% | [1]; [8] 98% | [1]; at 50.0 µM 90.3% | [2]; [7] 83% | [2]; [8] 98% | [2]; at 50.0 µM 92.2% | [3]; [7] 96% | [3]; [8] 99% | [3]; at 50.0 µM 92.7% | [4]; [8] 98% | [4]; at 50.0 µM 90.5% | [5]; [7] 98% | [5]; [8] 96% | [5]; at 50.0 µM 91% | [6]; [8] 100% | [6]; at 50.0 µM 89.7%

C[C@@]12C[C@@H](Br)[C@H](Br)C[C@]1(C)O2
active: [1]; at 50.0 µM 94.5% | [2]; at 50.0 µM 98.7% | [3]; at 50.0 µM 98.1% | [6]; at 50.0 µM 93.2%
inactive: [1]; [7] 0% | [1]; [8] 16% | [2]; [7] -1% | [2]; [8] 8% | [3]; [7] 0% | [3]; [8] 15% | [4]; [7] -2% | [4]; [8] 2% | [4]; at 50.0 µM 64.5% | [5]; [7] -6% | [5]; [8] 0% | [5]; at 50.0 µM 55% | [6]; [7] -1% | [6]; [8] 6%

N#CC(C(=O)CCc1nc2ccccc2[nH]1)c1c(Cl)cccc1Cl (configuration not stated)
inactive: [1]; [7] -14% | [1]; [8] 19% | [1]; at 50.0 µM -21.2% | [2]; [7] 4% | [2]; [8] 12% | [2]; at 50.0 µM 8.05% | [3]; [7] 7% | [3]; [8] 2% | [3]; at 50.0 µM 19.6% | [4]; [7] -5% | [4]; [8] 3% | [4]; at 50.0 µM -30.1% | [5]; [7] -2% | [5]; [8] 6% | [5]; at 50.0 µM 6.75% | [6]; [7] -1% | [6]; [8] 0% | [6]; at 50.0 µM 16.1%

c1cc[c]([Sn]([S]c2ccccn2)([c]2ccccc2)[c]2ccccc2)cc1
active: [1]; [7] 100% | [1]; [8] 99% | [1]; at 50.0 µM 99.5% | [2]; [7] 100% | [2]; [8] 99% | [2]; at 50.0 µM 99.5% | [3]; [7] 99% | [3]; [8] 99% | [3]; at 50.0 µM 99.1% | [4]; [7] 99% | [4]; [8] 99% | [4]; at 50.0 µM 97% | [5]; [7] 96% | [5]; [8] 99% | [5]; at 50.0 µM 99.2% | [6]; [7] 99% | [6]; [8] 99% | [6]; at 50.0 µM 99.2%

COC(=O)CCC(C)C1CCC2C3CCC4CC(SC(=N)N)CCC4(C)C3CC(O)C12C (configuration not stated)
inactive: [2]; [7] 23% | [4]; [7] 63%
active: [1]; [7] 95% | [1]; [8] 99% | [1]; at 50.0 µM 99.1% | [2]; [8] 99% | [2]; at 50.0 µM 99.7% | [3]; [7] 98% | [3]; [8] 99% | [3]; at 50.0 µM 99.7% | [4]; [8] 99% | [4]; at 50.0 µM 99.2% | [5]; [7] 99% | [5]; [8] 99% | [5]; at 50.0 µM 99.3% | [6]; [7] 84% | [6]; [8] 99% | [6]; at 50.0 µM 99.4%

O=C(Nc1ccc(Br)cc1)c1c(-c2ccccc2)c2ccc(O)cc2oc1=O
active: [1]; [8] 96% | [1]; at 50.0 µM 96.3% | [2]; [8] 97% | [2]; at 50.0 µM 95.5% | [3]; [8] 93% | [3]; at 50.0 µM 98.6% | [4]; [8] 95% | [4]; at 50.0 µM 94% | [5]; [8] 96% | [5]; at 50.0 µM 97.2% | [6]; [8] 96% | [6]; at 50.0 µM 98.4%
inactive: [1]; [7] 0% | [2]; [7] -9% | [3]; [7] -5% | [4]; [7] -7% | [5]; [7] -10% | [6]; [7] -3%
